Screens deposited in PubChem BioAssay by Broad Institute.
FGF22 binding: shifts melting point of recombinant human FGF22. Q9HCT0. recombinant FGF22 thermal shift, SYPRO orange fluorescence; percent of sucrose octasulfate shift, DMSO zero. activity (Tm shift, normalised), % at 9.99 µM. actives 1.5% (n = 340,000). AID 651658;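 active = mean Tm shift, scaled 0 neutral to 100 positive control, at about 1.3% or above, every replicate too, limit read from the data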
Target sequence (Q9HCT0 whole entry, looked up): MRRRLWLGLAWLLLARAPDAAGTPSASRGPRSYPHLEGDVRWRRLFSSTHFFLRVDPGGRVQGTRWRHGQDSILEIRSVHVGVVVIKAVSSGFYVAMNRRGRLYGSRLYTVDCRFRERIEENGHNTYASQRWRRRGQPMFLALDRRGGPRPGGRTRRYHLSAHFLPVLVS
PvdQ inh: P. aeruginosa PvdQ acylase inhibition; inhibition, % at 10 µM; actives 0.063% (n = 340,000); purified PvdQ acylase, fluorescence plate reader; in the data active = inhibition above about 30%, passing the limit was not always enough;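 note: 0% = vehicle neutral wells and 100% = reference inhibitor wells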
PglD inh: inhibitors of Campylobacter jejuni PglD acetyltransferase; purified PglD enzyme, DTNB colorimetric CoA detection; inhibition, % at 12.5 µM; actives 0.098% (n = 360,000); AID 602405; in the data active = inhibition above about 16%, passing the limit was not always enough
CDK5 p35 inh: blocks human CDK5/p35 kinase activity; Q00535+Q15078; Recombinant CDK5/p35, ADP-Glo luminescence, 60 min; inhibition, % at 10 µM; actives 0.01% (n = 330,000); AID 488839;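 active = highest replicate inhibition of at least 50% and at least 75% of replicates reaching 50%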;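 note: plate controls were DMSO neutral control for no effect and GW8510 at 10 µM for full effect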
SIRT5 inh: blocks human SIRT5 desuccinylation of peptide; Q9NXA8; inhibition, % at 15 µM; actives 1.1% (n = 330,000); Purified SirT5, succinyl-peptide AMC, trypsin-coupled fluorescence; in the data active = inhibition above about 15%
dFosB act: activators of mouse delta FosB homodimer | purified delta FosB, TAMRA-CDK5 oligo fluorescence polarization; percent of positive-control signal above neutral wells | P13346 | activation, % at 25 µM | actives 0.99% (n = 340,000);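 active = mean activation above about 17%, with every replicate also reaching it, limit read from the data, passing the limit was not always enough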
Target sequence (P13346 whole entry, looked up): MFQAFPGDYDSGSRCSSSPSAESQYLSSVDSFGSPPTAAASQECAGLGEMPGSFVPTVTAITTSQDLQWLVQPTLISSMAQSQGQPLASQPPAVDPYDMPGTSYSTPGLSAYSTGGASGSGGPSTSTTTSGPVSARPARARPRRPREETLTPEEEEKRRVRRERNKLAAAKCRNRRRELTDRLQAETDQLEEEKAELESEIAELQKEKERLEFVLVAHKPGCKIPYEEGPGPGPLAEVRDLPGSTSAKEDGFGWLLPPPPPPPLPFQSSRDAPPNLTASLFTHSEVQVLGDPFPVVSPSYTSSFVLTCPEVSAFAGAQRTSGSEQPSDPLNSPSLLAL
* = called active by the depositor; · = not tested or not shown. An excerpt weighted towards active compounds, which were near 2.8% of everything screened.

SMILES | FGF22 binding | PvdQ inh | PglD inh | CDK5 p35 inh | SIRT5 inh | dFosB act
Cc1ccc(S(=O)(=O)N(C)C[C@H]2Oc3ncc(-c4ccncc4)cc3C(=O)N([C@@H](C)CO)C[C@H]2C)cc1 | -0.2 | · | -2.8 | · | -0.9 | ·
CC(C)NC(=O)N(C)C[C@H]1Oc2cc(-c3ccccc3F)ccc2S(=O)(=O)N([C@@H](C)CO)C[C@H]1C | 0.0 | · | -29.1 | · | -6.0 | ·
Cc1cccc(OC(=O)Nc2ccc(C(=O)O)c(O)c2)c1 | 0.9 | · | -6.4 | · | 34.7* | ·
CCc1ccc(/C=C2\SC(=S)N(CCC(=O)Nc3cc(C)on3)C2=O)cc1 | 42.6 | -4.5 | · | 5.1 | -0.3 | 2.5
COCCNC(=O)C[C@@H]1C[C@H]2c3cc(NC(=O)Nc4ccc(C(F)(F)F)cc4)ccc3O[C@H]2[C@H](CO)O1 | -0.6 | · | 1.8 | · | 9.1 | ·
COc1cc(/C=N/N2CCN(Cc3ccc(Cl)cc3)CC2)ccc1OC(C)=O | -0.1 | -11.8 | 5.7 | -0.3 | -0.3 | -4.8
CCC(=O)N1[C@@H]2c3cccc(=O)n3C[C@H]1[C@H](CO)[C@H]2C(=O)N1CCCCC1 | -0.1 | · | 5.2 | · | 3.1 | ·
CCCOC(=O)c1ccc(NC(=O)c2ccccc2[N+](=O)[O-])cc1 | 43.5* | 1.9 | · | -0.7 | -1.5 | -8.5
O=C(O)CSCC(=O)Nc1ccc(Br)c(C(F)(F)F)c1 | 0.0 | -2.5 | -8.6 | -1.5 | 82.0* | -7.8
COc1ccc(NC(=O)N(C)C[C@H]2Oc3cc(C#CCC(C)C)ccc3S(=O)(=O)N([C@@H](C)CO)C[C@H]2C)cc1 | 0.6 | · | -7.5 | · | 25.8* | ·
O=C(C[C@@H]1CC[C@@H]2[C@H](COC[C@H](O)CN2CCC(F)(F)F)O1)N1CCC(Cc2ccccc2)CC1 | -0.1 | · | -3.1 | · | 1.9 | ·
O=C(C1CCCC1)N1C[C@@H]2[C@H](c3ccccc31)[C@@H](CO)N2C(=O)Nc1cccc(F)c1 | 0.5 | · | -0.4 | · | -2.4 | ·
Cc1cc(-c2cc(C)c(N)cc2C)c(C)cc1N | -0.2 | 11.3 | -14.4 | 0.7 | 18.6* | 0.9
COc1ccc(S(=O)(=O)N(C)CC(=O)Nc2cccc(C(C)=O)c2)cc1C | · | 17.4 | -1.8 | 2.8 | · | -6.9
O=C(Nc1ccccc1Cl)c1sccc1-c1ccccc1 | -0.4 | -12.4 | 5.1 | -1.1 | 79.4* | -4.5
CCOc1cc(/C=C2\SC(=N)N(c3nonc3N)C2=O)ccc1OCCN1CCOCC1 | 1.5* | -27.1 | · | -5.2 | -1.2 | -8.1
Cc1cc[n+](CC(=O)c2ccc3c(c2)OCCO3)cc1 | 43.7* | 3.5 | · | -0.6 | -2.2 | 2.4
COc1ccc(CNC(=O)c2cc(=O)c3cc(C)cc(C)c3o2)cc1 | 0.0 | 1.0 | 8.4 | 0.9 | 23.7* | 9.3
CN(C)CCCNC(=O)C[C@@H]1C=C[C@@H](NS(=O)(=O)c2ccccc2)[C@H](CO)O1 | 0.1 | · | 3.1 | · | -0.7 | ·
CN1CCC(=NNC(=O)COc2ccc(Cl)cc2)CC1 | 0.4 | -4.8 | · | 1.9 | 20.8* | -2.0
COc1ccc(O)c(/C=N/NC(=O)c2c(C)nnn2-c2nonc2N)c1 | 0.9 | 7.0 | · | 3.9 | 0.4 | 47.4*
CO[C@@H]1CN(C)C(=O)c2ccc(NC(C)=O)cc2OC[C@@H](C)N(C(=O)C2CCCCC2)C[C@H]1C | 0.2 | · | -4.0 | · | · | ·
CCCNC(=O)N1CC2(C1)CN(C(=O)CC1CC1)[C@H](CO)c1c2c2ccc(OC)cc2n1C | 0.0 | · | · | · | 1.4 | ·
COc1ccccc1NC(=O)Nc1ccc2c(c1)C(=O)N(C)C[C@H](OC)[C@H](C)CN(C)[C@@H](C)CO2 | 0.2 | · | -1.9 | · | 5.1 | ·
CCCN1CCN(c2ccc([N+](=O)[O-])cc2C#N)CC1 | 43.4* | 29.6 | · | -2.0 | -1.2 | -4.6
SMILES | FGF22 binding | PvdQ inh | PglD inh | CDK5 p35 inh | SIRT5 inh | dFosB act
O=C(C[C@@H]1C[C@@H]2c3cc(NC(=O)NC4CCCCC4)ccc3O[C@@H]2[C@H](CO)O1)NCCc1ccccc1 | · | · | · | · | 26.4* | ·
C(=C\c1nnc(-c2cccs2)o1)/c1ccccc1 | 0.2 | 38.1* | -3.9 | -0.9 | -0.1 | -24.1
CC1=Nc2ccc(C)cc2/C1=C/c1c(N)n2nc(CC(=O)N3CCOCC3)sc2nc1=O | 0.1 | -3.4 | -0.2 | 0.1 | -1.1 | 8.6
Cn1c(Cn2c(=O)sc3ccccc32)nnc1SCC(=O)Nc1ccc2c(c1)OCO2 | 43.9* | -8.8 | 8.5 | 0.2 | -3.9 | 6.0
COc1ccc(S(=O)(=O)N(C)C[C@@H]2OCCCC[C@H](C)Oc3ccc(NS(=O)(=O)c4ccc(Cl)cc4)cc3C(=O)N([C@@H](C)CO)C[C@H]2C)cc1 | -0.6 | · | · | · | 20.8* | ·
CC(C)CNC(=O)CSc1nnc2ccccn12 | 43.1* | -6.0 | · | 1.8 | -0.6 | -0.6
N=c1c(C(=O)NC2CCCCC2)cc2c(=O)n3ccccc3nc2n1Cc1ccc(F)cc1 | 0.0 | -10.2 | 2.8 | · | 22.7* | -5.4
CCC(C)C(=O)Nc1ccc([N+](=O)[O-])cc1OC (stereo not drawn) | 43.0* | -12.2 | -2.6 | 1.9 | -0.5 | -4.1
COc1cccc(C(=O)Nc2ccc3c(c2)C(=O)N(C)C[C@H](OC)[C@@H](C)CN(CCc2ccccc2)[C@H](C)CO3)c1 | 0.0 | · | 0.5 | · | 20.3* | ·
O=C(C[C@@H]1C[C@@H]2c3cc(NC(=O)c4cccnc4)ccc3O[C@@H]2[C@H](CO)O1)NCC(F)(F)F | 0.0 | · | 3.6 | · | -3.4 | ·
CC(=O)N1CCN(c2ccc([N+](=O)[O-])cc2C#N)CC1 | 0.4 | -12.3 | -0.3 | 0.4 | 6.2 | 7.8
COc1ccc(CN(C)C[C@@H]2OCCCC[C@H](C)Oc3ccc(NS(=O)(=O)c4cn(C)cn4)cc3C(=O)N([C@@H](C)CO)C[C@H]2C)cc1 | -0.6 | · | 6.5 | · | -1.3 | ·
O=C(CN1C(=O)CCC1=O)Nc1nc(-c2ccc3ccccc3c2)cs1 | 43.5* | -8.0 | · | -1.7 | -4.4 | 14.9
CCN1C(=O)/C(=C2/Sc3ccccc3N2CC)S/C1=N\c1ncn[nH]1 | 43.6* | -4.1 | -2.9 | 1.5 | -2.5 | -46.5
N#C/C(=C\c1cccnc1)C(=O)Nc1ccccc1 | · | -16.3 | -1.2 | 1.0 | · | -3.7
CCN(CC)C(=O)C1CCCN(c2ccc([N+](=O)[O-])cc2[N+](=O)[O-])C1 (stereo not drawn) | 0.0 | -9.7 | · | -1.0 | 2.3 | -10.5
COc1ccccc1NC(=O)N1CCCCN2[C@H](CO)[C@@H](c3ccc(C#CC4CC4)cc3)[C@H]2C1 | · | · | · | · | 5.7 | ·
O=C(Cc1ccccc1Cl)Nc1cccc(S(=O)(=O)N2CCOCC2)c1 | 0.0 | -14.8 | · | -1.6 | 2.1 | -2.9
CCCn1c2ccccc2c2nnc(SCCN3CCOCC3)nc21 | -0.4 | -7.1 | -1.1 | 1.2 | 18.9* | -16.6
